Laboratory results reported in PubChem BioAssay (NCATS).
Inconclusive results are not listed. A call without a number means that no potency is given here. Calls of active or inactive are those of the source. Unless noted, calls follow the shape of the dose curve; as a rule, active = well fitted curve in the direction sought with a large enough effect; inconclusive = small, poorly fitted or top-dose-only effect, or another doubt; inactive = no such curve, though single readings can be large; an effect the other way counts as inactive or inconclusive.

How the values were obtained:
[1] = target: Lysosomal acid glucosylceramidase (Homo sapiens) (UniProt P04062); experiment: Glucocerebrosidase-p2 (AID 348; in the data active = potency below about 10 µM; also: potency is read from the fitted curve at half-maximal effect); conditions: purified GBA, blue fluorogenic substrate, 40 min
How it was run: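 Compounds titrated from 0.6 nM upwards against 0.2 nM enzyme in pH 5.9 citric acid/KH2PO4, taurocholate, tween-20; blue fluorogenic substrate 80 uM, 40 min room temperature, stopped and read Ex 365/Em 440 for AC50.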

[2] = AP1 Signaling Pathway (AID 357; active = well fitted curve in either direction with a large enough effect, not every such curve was filed as active;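 also: ME-180 reporter cells stimulated with EGF at its EC50 level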); conditions: ME-180 AP-1-bla reporter, EGF-induced, beta-lactamase ratio, 5 h; series mostly up to 17.2 µM
How it was run: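 Cells are seeded overnight, exposed to compound titrations and an EC50 level of EGF for 5 hours at 37 °C, then loaded with CCF4 dye for 2.5 hours. Beta-lactamase activity under the AP-1 element is read as a blue/green ratio.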

[3] = target: Cytochrome P450 1A2 (Homo sapiens) (UniProt P05177); experiment: p450-cyp1a2 (AID 410; calls by dose curve; also: potency is read from the fitted curve at half-maximal effect); conditions: recombinant CYP1A2, luciferin-ME demethylation, luminescence; series mostly up to 25.6 µM
How it was run: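 Luminescent readout of luciferin formed from Luciferin-ME by human CYP1A2; data normalized against complete inhibition by 57 uM furafylline. Enzyme 20nM, substrate 100uM at Km, 100mM KPO4 buffer, 60 min reaction at room temperature.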

[4] = Stat Signaling Pathway (AID 446; active = well fitted curve in either direction with a large enough effect, not every such curve was filed as active;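 also: ME-180 cervical cancer cells given 40 pM IL-6 alongside compound; SIE-controlled beta-lactamase reporter measured as 460/530 nm FRET emission ratio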); conditions: ME-180 SIE beta-lactamase reporter, IL-6 stimulated, 5 h; series mostly up to 17.2 µM
How it was run: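 ME-180 cells carrying a SIE-driven beta-lactamase reporter are stimulated with 40 pM IL-6 for 5 h at 37C in the presence of compound. The 460/530 nm FRET substrate ratio is read after 2.5 h at RT. Data are normalised to 300 pM IL-6 and to 125 nM JAK inhibitor controls.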

[5] = target: Glucocorticoid receptor (Homo sapiens) (UniProt P04150); experiment: GR-EFC Redistribution (AID 451; calls by dose curve; also: potency is read from the fitted curve at half-maximal effect); conditions: CHO-K1 GR-EFC translocation, beta-gal luminescence, 2 h
How it was run: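 Translocation of GR-ED fusion to nuclear EA restores b-gal, read by luminescence after 1 h room-temperature detection. Engineered CHO-K1 biosensor cells, 1,000/well, exposed 2 h at 37 C to titrations up to 46 uM final.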

[6] = target: Mitogen-activated protein kinase 10 (Mus musculus) (UniProt Q61831); experiment: JNK3 AlphaScreen Assay (AID 530; active = well fitted curve in either direction with a large enough effect, not every such curve was filed as active;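 also: kinase came from lysate of stimulated human HepG2 cells; signal reports phosphorylation of biotinylated GST-cJun 1-79 at Ser73 with 10 µM ATP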); conditions: JNK3 lysate, c-Jun phosphorylation; series mostly up to 57.1 µM
How it was run: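 Compound titrations were preincubated 15 minutes at room temperature with substrate, antibody and pre-activated JNK3-containing HepG2 lysate. Reactions were started with 10 uM ATP and stopped with EDTA-containing bead buffer for AlphaScreen detection.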

[7] = target: 3',5'-cyclic-AMP phosphodiesterase 4B (Homo sapiens) (UniProt Q07343); experiment: qHTS Assay for Inhibitors of PDE-IV (AID 607; active = well fitted activation curve with a large enough effect in the main read-out, with a control signal flat, not every such curve was filed as active); conditions: HEK293 ACTOne CNG channel cells, membrane potential fluorescence; series mostly up to 22.9 µM
How it was run: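 HEK293 ACTOne cells with CNG channel (1000/well), endogenous PDE4; membrane potential dye, compounds up to 22.9 uM final. Fluorescence Ex 535/Em 590; RO 20-1724 (100 uM final) as reference.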

[8] = target: Cytochrome P450 3A4 (Homo sapiens) (UniProt P08684); experiment: qHTS Assay for Activators of Cytochrome P450 3A4 (AID 885); conditions: recombinant CYP3A4, Luciferin-PPXE luminescence, 60 min; series mostly up to 57.1 µM; also: nearly all actives have a fitted effect of over 65% in size
How it was run: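 Human CYP3A4 (20 nM) with Luciferin-PPXE at 25 uM (its KM) in 200 mM KPO4; 10 min compound preincubation, then NADPH regeneration and 60 min reaction at RT. Luciferin read by luminescence; normalized to 57 uM ketoconazole full inhibition.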

[9] = qHTS Assay for Lipid Storage Modulators (AID 1519; calls by dose curve); conditions: Drosophila S3 cells, BODIPY lipid droplet/cell ratio, laser cytometry, cells loaded with oleic acid; for activity change, negative = inhibition: at 57.5 µM (top of the series)
How it was run: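 Cells seeded at 5,000 per well were treated with compounds over a concentration series and loaded with oleic acid (400 uM, as added). Lipid droplet fluorescence (488 nm excitation, 500-530 nm channel) was read by laser-scanning cytometry and normalized to 20 uM Triacsin C.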

[10] = Counterscreen qHTS for small molecule stabilizers of the endoplasmic reticulum resident proteome: GLuc-NoTag assay (AID 1508627); conditions: Gaussia luciferase NoTag secretion counterscreen, luminescence, thapsigargin 100 nM for final 4 h; series mostly up to 76.4 µM;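 also: SH-SY5Y cells given compound then 100 nM thapsigargin to empty ER calcium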
How it was run: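 Luminescence of Gaussia luciferase secreted into the medium (coelenterazine, 0.07x final, unlysed cells) was the read-out. Human SH-SY5Y neuroblastoma cells constitutively secreting untagged GLuc received compound for 19 h, then 100 nM thapsigargin for 4 h.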

[11] = Confirmatory qHTS for small molecule stabilizers of the endoplasmic reticulum resident proteome: Secreted ER Calcium Modulated Protein (SERCaMP) assay (AID 1508628); conditions: SERCaMP secreted luciferase ER calcium/proteostasis reporter; series mostly up to 76.3 µM; also: nearly all actives have a fitted effect of over 40% in size; also: potency is read from the fitted curve at half-maximal effect
How it was run: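 SH-SY5Y cells stably expressing GLuc-SERCaMP, treated 16 h with compound (primary 1.53, 7.67, 38.3 uM; confirmation 11 concentrations, up to 76.6 uM), then 100 nM thapsigargin for 4 h. Secreted Gaussia luciferase in medium read by coelenterazine luminescence.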

[12] = Cell Viability qHTS for small molecule stabilizers of the endoplasmic reticulum resident proteome (AID 1508629); conditions: cell viability counter-screen, 100 nM thapsigargin for final 4 h;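 also: human SH-SY5Y neuroblastoma cells carrying the GLuc-SERCaMP reporter; compound exposure about 46 h in total before the viability read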
[13] = test system: HIV-1 nucleocapsid protein NCp7 (binding to TG oligonucleotide); experiment: HIV Nucleocapsid (AID 346; call rule not given here;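 also: potency is read from the fitted curve at half-maximal effect; potency is for inhibitors that block NC binding and lower polarization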); conditions: HIV-1 NC / fluorescein-TGTGTGTG probe, fluorescence polarization
How it was run: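 HIV-1 NC (100 nM) binding to fluorescein-labelled ssDNA TG4xF (10 nM) in Hepes pH 7.5, 250mM NaCl, 1uM ZnCl2, TCEP and 2-mercaptoethanol; compounds pin-transferred, 1 hr room temperature, fluorescence polarization read on CCD imager.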

[14] = target: Calcium and integrin-binding protein 1 (Homo sapiens) (UniProt Q99828); experiment: Primary qHTS for Identification of Calcium Integrin Binding Protein 1 (CIB1) Competitor (AID 1508620); conditions: CIB1-GST / FITC-alphaIIb peptide fluorescence polarization; series mostly up to 114 µM;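 also: GST tagged CIB1 binding a fluorescein labelled alphaIIb integrin peptide tracer; top concentration of the series differs between compounds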
How it was run: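 CIB1-GST (1 uM final) and compound incubated 15 min at room temperature before adding FITC-alphaIIb peptide tracer (100 nM final). Competition for binding read by fluorescence polarization (ex 480, em 540) after another 15 min at room temperature.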

[15] = NFAT Signaling Pathway (AID 444; active = well fitted curve in either direction with a large enough effect, not every such curve was filed as active;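 also: carbachol stimulus at about its EC50 of 1 µM final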); conditions: Jurkat NFAT-bla M1, carbachol, beta-lactamase ratio, 5 h; at 7.69 µM (top of the series)
How it was run: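 Read-out: CCF4 FRET ratio (460 nm/530 nm) after 1 h RT dye loading, used for %activity and AC50 from titration series. Cells: Jurkat NFAT-β-lactamase/M1 line, treated with compound plus 1 uM carbachol for 5 h, 37 °C.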

[16] = measured here: cell count channel max response
[17] = measured here: lipid channel max response

Sequence of Glucocorticoid receptor (Homo sapiens) (P04150 whole entry, looked up, the tested form may be a part): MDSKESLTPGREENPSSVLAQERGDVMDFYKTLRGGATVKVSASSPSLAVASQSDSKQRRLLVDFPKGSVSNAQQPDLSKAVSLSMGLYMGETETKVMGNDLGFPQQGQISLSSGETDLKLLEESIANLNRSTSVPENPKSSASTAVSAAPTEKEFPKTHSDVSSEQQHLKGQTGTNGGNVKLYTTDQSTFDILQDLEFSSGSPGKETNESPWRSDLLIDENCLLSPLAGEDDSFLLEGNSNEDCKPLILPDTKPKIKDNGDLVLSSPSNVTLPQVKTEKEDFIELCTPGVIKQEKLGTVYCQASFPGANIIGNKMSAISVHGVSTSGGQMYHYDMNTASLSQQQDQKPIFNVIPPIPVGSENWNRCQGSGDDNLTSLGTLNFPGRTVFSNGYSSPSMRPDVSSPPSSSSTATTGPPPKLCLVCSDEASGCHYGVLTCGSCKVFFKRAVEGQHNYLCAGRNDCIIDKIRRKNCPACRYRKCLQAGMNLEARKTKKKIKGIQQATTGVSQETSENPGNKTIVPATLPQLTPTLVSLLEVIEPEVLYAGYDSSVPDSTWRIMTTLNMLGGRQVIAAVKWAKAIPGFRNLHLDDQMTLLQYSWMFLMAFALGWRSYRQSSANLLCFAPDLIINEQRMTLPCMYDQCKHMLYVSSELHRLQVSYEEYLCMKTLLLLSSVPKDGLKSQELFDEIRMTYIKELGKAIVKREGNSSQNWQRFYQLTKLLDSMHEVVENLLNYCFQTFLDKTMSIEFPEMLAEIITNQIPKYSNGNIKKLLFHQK
Sequence of 3',5'-cyclic-AMP phosphodiesterase 4B (Homo sapiens) (Q07343 whole entry, looked up): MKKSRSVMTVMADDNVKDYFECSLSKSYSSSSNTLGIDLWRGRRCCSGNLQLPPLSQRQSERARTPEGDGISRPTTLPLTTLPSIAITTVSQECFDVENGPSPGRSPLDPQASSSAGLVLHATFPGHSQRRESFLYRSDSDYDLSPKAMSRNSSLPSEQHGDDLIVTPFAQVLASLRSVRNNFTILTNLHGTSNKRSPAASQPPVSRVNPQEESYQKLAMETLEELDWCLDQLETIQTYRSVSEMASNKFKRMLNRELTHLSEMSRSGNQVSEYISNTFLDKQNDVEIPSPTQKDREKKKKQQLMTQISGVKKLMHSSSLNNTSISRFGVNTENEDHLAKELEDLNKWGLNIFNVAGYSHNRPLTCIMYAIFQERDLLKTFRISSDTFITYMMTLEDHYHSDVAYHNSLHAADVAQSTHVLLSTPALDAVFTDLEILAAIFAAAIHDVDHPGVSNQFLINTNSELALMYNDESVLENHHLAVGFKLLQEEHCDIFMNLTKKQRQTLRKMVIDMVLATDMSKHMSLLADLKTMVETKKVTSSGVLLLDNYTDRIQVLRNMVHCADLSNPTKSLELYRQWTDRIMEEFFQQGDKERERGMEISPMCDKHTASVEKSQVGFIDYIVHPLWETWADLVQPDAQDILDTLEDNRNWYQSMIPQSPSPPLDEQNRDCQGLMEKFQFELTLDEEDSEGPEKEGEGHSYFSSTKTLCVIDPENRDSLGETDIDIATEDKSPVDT
Sequence of Cytochrome P450 3A4 (Homo sapiens) (P08684 whole entry, looked up): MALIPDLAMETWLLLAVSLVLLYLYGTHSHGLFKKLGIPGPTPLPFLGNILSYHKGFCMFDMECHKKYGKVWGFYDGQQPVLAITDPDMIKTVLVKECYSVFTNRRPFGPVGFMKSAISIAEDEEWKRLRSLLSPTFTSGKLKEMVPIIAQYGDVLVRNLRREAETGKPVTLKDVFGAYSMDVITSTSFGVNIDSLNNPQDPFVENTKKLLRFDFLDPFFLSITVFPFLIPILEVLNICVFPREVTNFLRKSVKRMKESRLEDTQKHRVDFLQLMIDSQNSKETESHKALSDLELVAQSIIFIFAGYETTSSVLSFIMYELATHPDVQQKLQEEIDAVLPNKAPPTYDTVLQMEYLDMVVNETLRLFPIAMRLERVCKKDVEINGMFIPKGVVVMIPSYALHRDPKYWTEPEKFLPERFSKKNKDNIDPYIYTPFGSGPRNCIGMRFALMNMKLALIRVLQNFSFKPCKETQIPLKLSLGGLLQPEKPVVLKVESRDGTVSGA
Sequence of Lysosomal acid glucosylceramidase (Homo sapiens) (P04062 whole entry, looked up): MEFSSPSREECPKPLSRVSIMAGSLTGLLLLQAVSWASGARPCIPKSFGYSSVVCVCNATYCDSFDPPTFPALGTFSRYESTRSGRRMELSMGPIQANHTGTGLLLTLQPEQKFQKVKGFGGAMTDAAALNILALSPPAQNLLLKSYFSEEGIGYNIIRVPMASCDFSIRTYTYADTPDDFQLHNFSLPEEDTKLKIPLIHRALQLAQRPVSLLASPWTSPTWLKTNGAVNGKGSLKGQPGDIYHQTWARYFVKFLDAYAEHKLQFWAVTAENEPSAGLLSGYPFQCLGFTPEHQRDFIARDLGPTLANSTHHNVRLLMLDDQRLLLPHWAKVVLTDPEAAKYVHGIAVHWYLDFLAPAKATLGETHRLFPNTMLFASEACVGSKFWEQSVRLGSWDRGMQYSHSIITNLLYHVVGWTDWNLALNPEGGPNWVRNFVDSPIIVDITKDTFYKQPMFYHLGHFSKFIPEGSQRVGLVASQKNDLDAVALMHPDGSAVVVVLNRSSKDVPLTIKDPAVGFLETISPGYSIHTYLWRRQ
Sequence of Cytochrome P450 1A2 (Homo sapiens) (P05177 whole entry, looked up): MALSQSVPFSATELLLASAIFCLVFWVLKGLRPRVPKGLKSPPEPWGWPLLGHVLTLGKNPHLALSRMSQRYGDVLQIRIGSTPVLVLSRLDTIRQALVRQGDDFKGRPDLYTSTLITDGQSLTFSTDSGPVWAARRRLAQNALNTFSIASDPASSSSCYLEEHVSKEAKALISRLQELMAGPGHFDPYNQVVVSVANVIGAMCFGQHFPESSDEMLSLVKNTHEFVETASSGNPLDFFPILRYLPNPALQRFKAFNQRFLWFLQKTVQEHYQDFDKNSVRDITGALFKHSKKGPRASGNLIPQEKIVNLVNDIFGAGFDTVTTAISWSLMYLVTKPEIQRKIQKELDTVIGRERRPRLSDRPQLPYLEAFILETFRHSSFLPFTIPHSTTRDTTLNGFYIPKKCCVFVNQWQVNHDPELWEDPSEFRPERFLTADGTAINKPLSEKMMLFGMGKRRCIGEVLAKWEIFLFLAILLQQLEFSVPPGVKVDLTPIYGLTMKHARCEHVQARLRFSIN
Sequence of Calcium and integrin-binding protein 1 (Homo sapiens) (Q99828 whole entry, looked up): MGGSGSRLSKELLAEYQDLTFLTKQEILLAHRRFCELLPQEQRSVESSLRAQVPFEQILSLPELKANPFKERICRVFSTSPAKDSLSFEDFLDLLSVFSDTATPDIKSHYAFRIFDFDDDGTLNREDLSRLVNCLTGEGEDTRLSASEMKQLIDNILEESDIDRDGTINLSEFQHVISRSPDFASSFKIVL

**Q.** What does the source list for `c1cnc(N2CCC3(CCNCC3)CC2)nc1`?
**A.** Potency [1]: > 11.4 µM (inactive); outcome [2]: inactive; Potency [3]: inactive; outcome [4]: inactive; Potency [5]: > 46 µM (inactive); outcome [6]: inactive; Potency [7]: inactive; Potency [8]: inactive; activity change, negative = inhibition [9]: 5.39% (inactive); max response [9, 16]: 13.8%; max response [9, 17]: 23.4%; outcome [10]: inactive; Potency [11]: inactive; max response [12]: 1.49% (inactive)

**Q.** For `c1cc(N2CCCC3(CCNCC3)C2)ccn1`, which Potency [13] is on record?
**A.** > 20 µM (inactive)

**Q.** And the Potency [1]?
**A.** > 11.4 µM (inactive)

**Q.** And the outcome [2]?
**A.** inactive

**Q.** And the outcome [4]?
**A.** inactive

**Q.** What about the Potency [5] of the same compound?
**A.** > 46 µM (inactive)

**Q.** What about the outcome [6] of the same compound?
**A.** inactive

**Q.** And the Potency [8]?
**A.** inactive

**Q.** What about the activity change, negative = inhibition [9] of the same compound?
**A.** 4.41% (inactive)

**Q.** And the max response [9, 16]?
**A.** 13.5%

**Q.** And the max response [9, 17]?
**A.** 21.3%

**Q.** And the Potency [11]?
**A.** 14.1 µM (active)

**Q.** With `COc1ccc(NC(=O)N2CCCC3(CCN(C(=O)Oc4ccccc4)CC3)C2)cc1` as the compound, how does the Potency [13] read?
**A.** > 20 µM (inactive)

**Q.** What about the Potency [1] of the same compound?
**A.** > 11.4 µM (inactive)

**Q.** And the outcome [2]?
**A.** inactive

**Q.** What about the Potency [3] of the same compound?
**A.** 12.6 µM (active)

**Q.** What about the outcome [4] of the same compound?
**A.** inactive

**Q.** What about the Potency [5] of the same compound?
**A.** > 46 µM (inactive)

**Q.** What about the outcome [6] of the same compound?
**A.** inactive

**Q.** And the Potency [7]?
**A.** inactive

**Q.** And the Potency [8]?
**A.** inactive

**Q.** What about the outcome [10] of the same compound?
**A.** inactive

**Q.** And the Potency [11]?
**A.** inactive

**Q.** With `N#Cc1nc(-c2cccc3ccccc23)oc1NCc1ccccc1` as the compound, how does the outcome [14] read?
**A.** inactive

**Q.** With `CCOc1ccc(CCNC(=O)c2cc3cnccc3n2Cc2cccc(C)n2)cc1OCC` as the compound, how does the outcome [14] read?
**A.** inactive

**Q.** For `CCOc1ccc(CCNC(=O)c2cc3ccccc3n2Cc2cccc(C)n2)cc1OCC`, which outcome [14] is on record?
**A.** inactive

**Q.** What does the source list for `c1cc(CN2CCCC3(CCNCC3)C2)ccn1`?
**A.** Potency [13]: > 20 µM (inactive); Potency [1]: > 11.4 µM (inactive); outcome [2]: inactive; Potency [3]: inactive; activity change, negative = inhibition [15]: -14.6% (inactive); outcome [4]: inactive; Potency [5]: > 46 µM (inactive); outcome [6]: inactive; Potency [7]: inactive; Potency [8]: inactive; activity change, negative = inhibition [9]: 4.72% (inactive); max response [9, 16]: 11%; max response [9, 17]: 17.7%; outcome [10]: inactive; max response [12]: 27.2% (inactive)
